Experimental data from PubChem BioAssay (NCI).
The panel holds about 83,000 compounds, 20% with a hit somewhere; the sample as a whole holds those more often.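 Results are percent growth after 48 hours of single-concentration exposure. 100 means growth as in untreated cells, lower positive values show inhibition; negative values down to -100 show cell death.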 Active and inactive are the calls of the source. How the source made its calls: active means growth percent below 10; inactive means the rest.

Each molecule was assayed on M14 melanoma (assay: NCI-60 one-dose screen, 48 h (100 = growth as untreated, 0 = no growth, -100 = all killed)). Details: 10 µM unless noted.
In the case of `Cc1ccc2c(n1)C(=O)C(Cl)=C(Nc1cccc(C(C)C)c1)C2=O`, the growth is reported as 44.7% (inactive).
With `Cn1cc(-c2cc(N)n3nc(-c4cn(C)c5ccc(F)cc45)cc3n2)c2cc(F)ccc21` the growth was 20.3% (inactive).
With `Cn1c(SCC(=O)c2cccs2)nc2ccccc2c1=O` the growth was 97.8% (inactive).
`CCCC(=O)NC(c1ccc(N(CC)CC)cc1)c1cc(C)c2cccnc2c1O` (stereo not given) was tested, and the growth was -33% (active).
For `COC(=O)C1CCCN(S(=O)(=O)/N=C2\NC(=O)NC2=C(Cl)Cl)C1` (stereo not given), the growth was 99.3% (inactive).
`O=C(N/N=C/c1ccc([N+](=O)[O-])s1)c1[nH]c2ccc(Br)cc2c1-c1ccccc1` was tested, and the growth was -34.5% (active).
`C=C1CC[C@H]2[C@@](C)(CCC3OC(c4ccc(OCc5cn(C6CC(OC(C)=O)C(OC(C)=O)C(COC(C)=O)O6)nn5)cc4)OC[C@]32C)[C@@H]1/C=C/C1=CCOC1=O` (stereo not given in full) was tested, and the growth was 93.9% (inactive).
With `COc1ccc([C@@H]2c3[nH]c4ccccc4c3CC3C(=O)N(C4CCN(Cc5c(F)cccc5F)CC4)CC(=O)N32)c(OC)c1` (stereo not given in full) the growth was 26.4% [5.26 µM] (inactive).
For `O=C(N/N=C/c1ccc(Br)s1)c1[nH]c2ccc(Br)cc2c1-c1ccccc1`, the growth was 2.05% (active).
For `O=C1c2c(c3c4cccnc4[nH]c3c3ccc4ccccc4c23)C(=O)N1CCO`, the growth was 86.1% (inactive).
With `Nc1c(C(=O)Nc2ccc(C(F)(F)F)cc2)sc2nc(-c3cnccn3)cc(-c3cccs3)c12` the growth was 49.4% (inactive).
With `CSc1ccc2c(c1)N(C(=O)/C(C#N)=C/c1c[nH]c3ccccc13)c1ccccc1S2` the growth was 29.5% (inactive).
With `Cc1cc(C(=O)Nc2sc3c(c2C(N)=O)CCC(=O)C3)ccc1OCCN1CCCCC1` the growth was 108% (inactive).
In the case of `CN(C)c1ccc(/C=c2\sc3nc4ccccc4n3c2=O)cc1`, the growth is reported as 102% (inactive).
`CN(C)c1ccc(/C=C2\Cc3c(F)ccc(Br)c3C2=O)cc1` was tested, and the growth was 92.1% (inactive).
For `CN1CCN(Cc2ccc(NC(=O)c3cncc(C#Cc4cnc5ccc(N6CCSCC6)nn45)c3)cc2C(F)(F)F)CC1`, the growth was -81.6% (active).
`COc1cc(/C=C/C(=O)c2ccc(C)cc2)ccc1Oc1nc(NCCO)nc(N2CCOCC2)n1` was tested, and the growth was -64.4% (active).
For `O=C(CSc1nnc(-c2ccc3nc(-c4ccc(Cl)cc4)[nH]c3c2)o1)Nc1ccc(C(=O)/C=C/c2ccc(Cl)cc2)cc1`, the growth was 102% (inactive).
With `C#Cc1nc(C2=C(C)C(=N\O)/C(=N/O)C2)cs1` the growth was 89.6% (inactive).
In the case of `CCOc1ccc2nc(NC(=O)c3ccc(C(F)(F)F)cc3)sc2c1`, the growth is reported as 107% (inactive).
`CC(O)C(NC(=O)C1CCCN1C(=O)CNC(=O)C1CC(=O)NCC(=O)NC(Cc2c[nH]c3ccccc23)C(=O)NC(Cc2ccc(O)cc2)C(=O)NCC(=O)NC(CO)C(=O)NC(CCC(N)=O)C(=O)NC(Cc2c[nH]c3ccccc23)C(=O)N1)C(=O)NCC(=O)NC(CCC(N)=O)C(=O)NC(CCCNC(=N)N)C(=O)NC(CC(=O)O)C(=O)O` (stereo not given) was tested, and the growth was 91.1% (inactive).
In the case of `CC1=C(C)C(=O)C(Nc2ccccc2)=C(Cl)C1=O`, the growth is reported as 95.9% (inactive).
With `CO/N=C1\CCc2c(sc(NC(=O)c3cccc(C(F)(F)F)c3)c2C(N)=O)C1` the growth was 47.7% (inactive).
With `COc1ccc(CNS(=O)(=O)/N=C2\NC(=O)NC2=C(Cl)Cl)cc1` the growth was 25.2% (inactive).
`NS(=O)(=O)c1cccc(Nc2nc(SCC(=O)c3ccc([N+](=O)[O-])cc3)nc3ccccc23)c1` was tested, and the growth was 38.5% (inactive).
`Cn1ccnc1C(=O)/C=C/c1ccc(NC(=O)Nc2ccccc2)cc1` was tested, and the growth was 24.8% (inactive).
`CCOC(=O)c1sc(N)c(C(=O)OCC)c1C` was tested, and the growth was 78% (inactive).
With `CN(C)S(=O)(=O)c1oc(-c2ccccc2)nc1C#N` the growth was 27.5% (inactive).
In the case of `O=C1Nc2cc(Cl)ccc2/C1=C\c1ccc(OCc2ccc(Br)cc2F)cc1`, the growth is reported as -43.9% (active).
For `COc1cc(/C=C/C(=O)c2cc(OC)c(OC)c(OC)c2)ccc1OCc1ccccc1`, the growth was 65.7% (inactive).
In the case of `NC(=O)c1cc(-c2ccc3ncnc(N4CCc5cc(F)c(Cl)cc54)c3c2)cnc1N`, the growth is reported as 38.3% (inactive).
In the case of `COc1ccc(NC2=C(Cl)C(=O)C(C)=C(C)C2=O)cc1OC`, the growth is reported as 95.7% (inactive).
In the case of `Cn1ccnc1C(=O)/C=C/c1ccc(NC(=O)Nc2ccc(F)cc2)cc1`, the growth is reported as 45.1% (inactive).
With `O=C(CCN1C(=O)/C(=C/c2ccccc2)SC1=S)N1CCOCC1` the growth was 76.8% (inactive).
With `Cc1ccc(CNS(=O)(=O)/N=C2\NC(=O)NC2=C(Cl)Cl)cc1` the growth was 87.2% (inactive).
